PubChem BioAssay AID1508615 (Milbrandt Lab, Department of Genetics, Washington …, 2020)
Out of some 1,600 compounds screened, about 20 (1%) were called active. Many of the other results were omitted from the sample, so actives are more common in it than they were. Unmarked numbers belong to inactive results.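 Rule for the calls: active = ratio of uncleaved NAD to its breakdown product ADP-ribose above 4, meaning the enzyme was inhibited; inactive = the rest.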

target: NAD(+) hydrolase SARM1 (Homo sapiens) (UniProt Q6SZW1); assay: SARM1 TIR NADase inhibitors by HPLC, primary screen, cell lysate, HPLC readout (AID 1508615); conditions: HEK293T SAM-TIR lysate, at 5 µM, active compounds read high;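 note: substrate NAD at 5 µM with 60 min at 37 °C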
Sequence (Q6SZW1 whole entry, looked up): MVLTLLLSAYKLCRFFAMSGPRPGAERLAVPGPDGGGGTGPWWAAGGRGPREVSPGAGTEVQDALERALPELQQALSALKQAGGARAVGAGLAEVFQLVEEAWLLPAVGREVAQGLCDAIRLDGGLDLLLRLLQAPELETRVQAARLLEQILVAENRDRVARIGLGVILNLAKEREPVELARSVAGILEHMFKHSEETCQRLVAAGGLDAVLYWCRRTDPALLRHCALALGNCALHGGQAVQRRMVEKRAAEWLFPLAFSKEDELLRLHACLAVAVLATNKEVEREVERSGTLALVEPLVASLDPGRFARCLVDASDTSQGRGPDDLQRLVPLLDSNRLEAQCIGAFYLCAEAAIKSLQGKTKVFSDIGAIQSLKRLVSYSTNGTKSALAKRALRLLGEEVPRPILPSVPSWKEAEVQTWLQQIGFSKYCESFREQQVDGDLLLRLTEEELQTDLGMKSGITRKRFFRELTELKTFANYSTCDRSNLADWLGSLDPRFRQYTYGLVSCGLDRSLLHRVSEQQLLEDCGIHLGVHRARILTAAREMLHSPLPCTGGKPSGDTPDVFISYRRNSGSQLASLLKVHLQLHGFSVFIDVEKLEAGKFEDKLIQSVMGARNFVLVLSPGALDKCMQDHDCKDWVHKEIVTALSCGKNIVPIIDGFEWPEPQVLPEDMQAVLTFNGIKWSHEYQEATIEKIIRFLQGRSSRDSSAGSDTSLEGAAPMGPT

`C=CCN1CCN(c2ccncc2S(=O)(=O)N2CCN(C)CC2)CC1` and `Cc1ccc(N2CCN(CC(O)COc3cccc(C)c3)CC2)cc1` (stereo not drawn) are the same in NAD/ADPR ratio: 3 for the first, 3 for the second.

`COC(=O)Nc1csc2c1NC(=O)CCCC2` and `CCOC(=O)Cc1c[nH]c(=S)[nH]c1=O` are the same in NAD/ADPR ratio: 3 for the first, 3 for the second.

`Nc1ccc2c(c1Cl)C(=O)c1ccc(N)c(Cl)c1C2=O` and `O=C1c2cccc(Oc3ccccc3)c2C(=O)c2cccc(Oc3ccccc3)c21` are the same in NAD/ADPR ratio: 3 for the first, 3 for the second.

`O=C1OCC/C1=C\OCCCO/C=C1\CCOC1=O` and `[O-]/[N+](=C\c1ccccc1)CC1(O)CCCCC1` are the same in NAD/ADPR ratio: 3 for the first, 3 for the second.

`CC(C)C(=O)Nc1cccnc1` and `CC1CCC(C(C)C)C(NC(=O)c2ccncc2)C1` (stereo not drawn) are the same in NAD/ADPR ratio: 3 for the first, 3 for the second.

`C=CCOc1ccnc(-c2ccccc2)n1` and `Cc1ccc(-c2nc(-c3nccc4ccccc34)oc2-c2ccccc2)cc1` are the same in NAD/ADPR ratio: 3 for the first, 3 for the second.

Compared with `O=[N+]([O-])c1ccc(NN=C(c2ccccc2)c2ccccc2)nc1`, `O=C(Nc1ccc(C(=O)O)c(O)c1)c1ccccc1` is higher in NAD/ADPR ratio: 2.8 for the first, 3 for the second.

`Cn1cnc([N+](=O)[O-])c1Sc1nnc(-c2cccnc2)n1C` and `Cn1cnc([N+](=O)[O-])c1Sc1ncn[nH]1` are the same in NAD/ADPR ratio: 3 for the first, 3 for the second.

`NC(=S)Nc1cccc(Cl)c1` and `C=CCNC(=S)Nc1cccc([N+](=O)[O-])c1` are the same in NAD/ADPR ratio: 3 for the first, 3 for the second.

`CCC(CO)Nc1nc2ccc(Cl)cc2c2ccccc12` (stereo not drawn) and `COc1ccc2nc3cc(Cl)ccc3c(C#N)c2c1` are the same in NAD/ADPR ratio: 3 for the first, 3 for the second.

`O=c1cc(CO)[nH]nc1CO` and `Oc1ccc2ccc3[nH]cnc3c2c1` are the same in NAD/ADPR ratio: 3 for the first, 3 for the second.

`CC(C)(NC(=O)c1cc(Cl)c2ccccc2c1O)C(=O)O` and `O=C(O)c1ccc(NCc2nc3ccccc3[nH]2)cc1` are the same in NAD/ADPR ratio: 3 for the first, 3 for the second.

Compared with `Cn1c(=O)c2[nH]c(COc3ccc(C(C)(C)C)cc3)nc2n(C)c1=O`, `Clc1nc(NCCc2ccccc2)c2cn[nH]c2n1` is lower in NAD/ADPR ratio: 3 for the first, 2.8 for the second.

`S=C1N(c2ccccc2)CN(C2CCCCC2)CN1c1ccccc1` and `CC1(CN2CCCC2)CCC(NC(=O)C(c2ccccc2)c2ccccc2)C(C)(C)O1` (stereo not drawn) are the same in NAD/ADPR ratio: 3 for the first, 3 for the second.

`O=[N+]([O-])c1ccc(Sc2ncccn2)c([N+](=O)[O-])c1` and `C(=C\c1ccncc1)/c1ccncc1` are the same in NAD/ADPR ratio: 3 for the first, 3 for the second.

`N/C(CC(=O)Nc1cc(C(F)(F)F)ccc1Cl)=N\O` was tested, and the NAD/ADPR ratio was 3.

With `CC(=O)c1cc(O)c2ccccc2c1O` the NAD/ADPR ratio was 10.2 (active).
With `O=[N+]([O-])c1ccc(Sc2cccc[n+]2[O-])c2nonc12` the NAD/ADPR ratio was 12.6 (active).
